Data taken from PubChem BioAssay AID1224853 (National Center for Advancing Translational Sciences (NCATS), 2016).
Results filed as inconclusive are left out. Active and inactive are the calls of the source. Calls follow the shape of the dose curve; as a rule, active = well fitted inhibition curve with a large enough effect; inconclusive = small, poorly fitted or top-dose-only effect; inactive = no such curve, though single readings can be large or run the other way.

assay: Confirmation assay for measurement of the activity of small molecule inhibitors on Zika virus induced Caspase-3 activity in human astrocytoma cells; conditions: SNB-19 ZIKV-induced caspase-3/7, luminescence, 6 h; series mostly up to 46.1 µM
Method in brief: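 SNB-19, 250 cells/well, cultured 16-20 h; cpd 1 h pre-incubation; ZIKV 2 FFU/cell, 6 h, 37 C/5% CO2; Caspase-Glo 3/7 30 min RT; luminescence; normalized vs uninfected/infected controls.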

Question: Which Potency does the source give for `O=C(C=CC=Cc1ccc2c(c1)OCO2)N1CCCCC1` here?
Answer: 19.5 µM (active)

Question: For `O=C(O)[C@H](CC(=O)N1C[C@@H]2CCCC[C@H]2C1)Cc1ccccc1`, which Potency is on record?
Answer: inactive

Question: Which Potency does the source give for `NC(=O)c1cccc2[nH]c(-c3ccc([C@H]4CCCN4)cc3F)nc12` here?
Answer: 17.3 µM (active)

Question: With `C[C@H](NC(=O)C(=O)Nc1ccccc1C(C)(C)C)C(=O)N[C@@H](CC(=O)O)C(=O)COc1c(F)c(F)cc(F)c1F` as the molecule, how does the Potency read?
Answer: 0.615 µM (active)

Question: Which Potency does the source give for `CC(C(=O)O)c1ccc(-c2ccccc2)c(F)c1` (configuration not stated) here?
Answer: inactive

Question: For `COc1ccnc2c1CCCCC2S(=O)c1nc2ccccc2[nH]1` (configuration not stated), which Potency is on record?
Answer: inactive

Question: Which Potency does the source give for `O=C(O)c1cc([N+](=O)[O-])ccc1NCCCc1ccccc1` here?
Answer: 19.5 µM (active)

Question: For `Cc1cccc(C#Cc2ccccc2)n1`, which Potency is on record?
Answer: 4.89 µM (active)

Question: Which Potency does the source give for `Cc1ccc(O)c(-n2nc3ccccc3n2)c1` here?
Answer: 7.74 µM (active)

Question: For `CCN1CCC(n2cc(CNc3cc(Cl)c4ncc(C#N)c(Nc5ccc(F)c(Cl)c5)c4c3)nn2)CC1`, which Potency is on record?
Answer: inactive

Question: For `Nc1ccc(N=Nc2ccccc2)c(N)n1`, which Potency is on record?
Answer: 12.3 µM (active)

Question: Which Potency does the source give for `c1ccc(CCNc2nc(-c3ccccc3)cs2)cc1` here?
Answer: 15.5 µM (active)

Question: Which Potency does the source give for `O=C(CS)Nc1ccccc1` here?
Answer: inactive

Question: Which Potency does the source give for `CNC1[C@H](O)C(O[C@@H]2C(O)C(O[C@H]3O[C@H]([C@@H](C)NC)CC[C@H]3N)[C@@H](N)C[C@H]2N)OC[C@]1(C)O` (some centres not stated) here?
Answer: inactive

Question: Which Potency does the source give for `O=C1NC(=O)C(=Cc2ccc(-c3ccc(F)cc3)o2)S1` here?
Answer: 13.8 µM (active)

Question: Which Potency does the source give for `Cc1cc(O)c2c(c1)C(=O)c1cc(O)cc(O)c1C2=O` here?
Answer: 4.89 µM (active)

Question: With `CO[C@H]1C(=O)[C@]2(C)[C@@H](OC)C[C@H]3OC[C@@]3(OC(C)=O)[C@H]2[C@H](OC(=O)c2ccccc2)[C@]2(O)C[C@H](OC(=O)[C@H](O)[C@@H](NC(=O)OC(C)(C)C)c3ccccc3)C(C)=C1C2(C)C` as the molecule, how does the Potency read?
Answer: inactive
